Screens (PubChem BioAssay)
NTMT1 inhibitor: blocks human N-terminal methyltransferase 1 activity; Q9BV86; NTMT1 MTase-Glo SAH luminescence, purified enzyme; Potency, µM (titrated, usually from 114 µM), for inactives: top-dose activity change, negative = inhibition, most hits filed as inhibitors; actives 2.5% (n = 59,000); AID 1645870;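 note: plate controls were DMSO vehicle for no effect and no enzyme for full effect; nearly all actives have a fitted effect of over 65% in size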
Target sequence (Q9BV86 whole entry, looked up): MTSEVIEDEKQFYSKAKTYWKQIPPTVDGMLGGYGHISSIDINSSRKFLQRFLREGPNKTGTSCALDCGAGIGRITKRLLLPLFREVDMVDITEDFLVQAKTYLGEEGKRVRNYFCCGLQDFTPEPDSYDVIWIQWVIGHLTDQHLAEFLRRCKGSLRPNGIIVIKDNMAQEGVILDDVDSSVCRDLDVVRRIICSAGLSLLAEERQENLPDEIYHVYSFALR
HTT promoter inh: inhibitors of huntingtin promoter activity; HEK293 HTT promoter firefly luciferase reporter, 24 h; Potency, µM (highest dose often 57.5 µM), for the others: top-dose activity change, negative = inhibition, hits mostly inhibitors; actives 0.93% (n = 48,000); note: nearly all actives have a fitted effect of over 50% in size
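HEK293 luciferase promoter-reporter cells (2,500/well) plated 24 h, then compounds added at up to 57.5 uM final for 24 h at 37 °C. Firefly luminescence by Dual-Glo, normalized to vehicle (0%) and zero RLU (-100%).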
HTT-AS act: activates huntingtin-antisense promoter activity | HEK293 HTT-AS promoter firefly luciferase reporter, 24 h; response scale: percent change from vehicle, -100% = no light | Potency, µM (titrated, usually from 57.5 µM), without a hit: at the highest dose activity change, positive = activation, actives largely listed as activators | actives 0.24% (n = 48,000) | AID 1508624; note: nearly all actives have a fitted effect of over 55% in size
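HEK293 luciferase promoter-reporter cells (2,500/well) plated 24 h, then compounds added at up to 57.5 uM final for 24 h at 37 °C. Firefly luminescence by Dual-Glo, normalized to vehicle (0%) and zero RLU (-100%).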
* = called active by the depositor; ? = inconclusive; · = no result given; ! = not confirmed by another sample; [ ] = remark or other dose. Shown are actives, neighbours in structure and some others; about 2.4% of the full set was active somewhere. Calls come from the whole dose curve; as a rule, active = well fitted curve in the direction sought with a large enough effect; inconclusive = small, poorly fitted or top-dose-only effect, or another doubt; inactive = no such curve, though single readings can be large; an effect the other way counts as inactive or inconclusive. Potency is the fitted concentration of half-maximal effect.

SMILES	NTMT1 inhibitor	HTT promoter inh	HTT-AS act
CC1=NN(c2ccc(C(=O)O)cc2)C(=O)/C1=C/c1ccc(-c2cc(C)c(C)cc2[N+](=O)[O-])o1	50.1µM*	·	·
Cc1ccc(CNc2nc(-c3ccccc3C(F)(F)F)nc3ccccc23)cc1	12.2%	·	·
CCc1ccccc1NC(=O)CCc1c(C)nc2cc(-c3ccccc3)nn2c1C	15.0%	?	-56.9%
Cc1ccc(CN2CCC(CNc3ncnc4onc(-c5ccc(F)cc5)c34)CC2)cc1	79.4µM*	-21.1%	-19.2%
CCCCn1cc(S(=O)(=O)c2ccc(F)cc2)c(=O)c2ccccc21	-19.9%	-23.0%	5.3%
CC(=O)OC1C(=O)C2C3OCC4=C3[C@@](C)(CC[C@@H]4O)CC[C@]2(C)[C@H]1C(C)C (stereo not given in full)	6.8%[29.8 µM]	·	·
CCOC(=O)c1ccc(NC(=O)CCc2c(C)nc3cc(-c4ccc(OC)cc4OC)nn3c2C)cc1	7.0%	-15.6%	-14.7%
O=C(O)c1ccc2c(c1)C(=O)N([C@H](Cc1ccc([N+](=O)[O-])cc1)C(=O)O)C2=O	1.8%	·	·
NC(=O)C1CCN(c2nc(-c3ccc(Oc4ccccc4)cc3)cs2)CC1	-9.1%	·	·
CN(Cc1ccccc1)C(=O)C1CCN(Cc2cccc3ccccc23)CC1	-2.8%	·	·
COCCn1c(SCC(=O)Nc2ccc(F)c(Cl)c2)nc2c(oc3ccccc32)c1=O	79.4µM*	3.8%	-45.0%
Cc1ccc(Nc2ncc(C(=O)N3CCN(c4ccc(F)cc4)CC3)c3ccccc23)cc1Cl	0.5%	-27.9%	-21.0%
COc1cccc(CNc2ccc(S(=O)(=O)Nc3ccc4ccccc4c3)cc2)c1O	15.5%[57.5 µM]	·	·
O=S(=O)(Nc1ccc(-c2ccccc2)cc1)c1ccc(NCc2cccc(Cl)c2O)cc1	-0.2%	·	·
COc1ccc(-c2noc(N3CCC(C(=O)Nc4ccc(F)cc4Cl)CC3)n2)cc1	5.7%	1.78µM*	-85.8%
COc1ccc(-c2noc(N3CCC(C(=O)N4CCN(c5cccc(OC)c5)CC4)CC3)n2)cc1	-1.6%	2.24µM*	-84.4%
O=[N+]([O-])c1ccccc1CSc1nc2ncc(Br)cc2[nH]1	4.0%[57.5 µM]	·	·
C[C@@H]1O[C@@H](O[C@@H]2[C@@H](O)[C@H](O[C@H]3[C@H](O[C@H]4CC[C@@]5(C)C(CC[C@]6(C)C5CC=C5[C@@H]7CC(C)(C)CC[C@]7(C(=O)O[C@@H]7O[C@H](CO)[C@@H](O)[C@H](O)[C@H]7O[C@@H]7O[C@@H](C)[C@H](O[C@@H]8O[C@@H](C)[C@H](O)[C@@H](O)[C@H]8O)[C@@H](O)[C@H]7O)CC[C@]56C)[C@@]4(C)CO)O[C@H](C(=O)O)[C@@H](O)[C@@H]3O)O[C@H](CO)[C@H]2O)[C@H](O)[C@H](O)[C@H]1O (stereo not given in full)	6.4%[6.45 µM]	·	·
COc1ccc(C(=O)NC(c2ccc(Cl)cc2)c2cc(Cl)c3cccnc3c2O)cc1 (stereo not given)	13.4%	17.8µM*	-58.9%
O=C(Nc1noc2ccccc12)c1cccc(F)c1	?	67.2%	2µM*
CONC(=O)Nc1ccc(-c2sc3c(c2CN(C)Cc2ccccc2)c(=O)n(-c2ccccc2)c(=O)n3Cc2c(F)cccc2F)cc1	10.2%	·	·
C[C@@H]1O[C@@H](O[C@H]2[C@H](Oc3cc(O)c(C(=O)CCc4ccc(O)cc4)c(O)c3)O[C@H](CO)[C@@H](O)[C@@H]2O)[C@H](O)[C@H](O)[C@H]1O	-3.3%[57.5 µM]	·	·
Cc1ccc(-c2ccc(=O)n(CC(=O)N(C)[C@@H](C)c3ccccc3)n2)cc1	-0.7%	·	·
Cc1ccc(CNC(=O)c2c(C)oc3ncnc(N4CCOCC4)c23)cc1	-29.3%	-19.2%	-24.3%
CC(=O)c1c(C)oc2c1cc(NS(=O)(=O)c1ccc(Br)cc1)c1ccccc12	5.3%	?	-39.3%
SMILES	NTMT1 inhibitor	HTT promoter inh	HTT-AS act
COc1ccc(/C=C/C(=O)Nc2ccc3nc4c(c(Nc5ccc(OC)c(OC)c5)c3c2)CCCC4)cc1	-3.1%	?	-94.2%
COc1cc(OC)cc(-c2nc3nc(C)c(CCC(=O)Nc4cc(F)ccc4F)c(C)n3n2)c1	-28.9%	-16.2%	-20.3%
CC(=O)c1c(C)oc2ccc(N(C(=O)c3ccncc3)S(=O)(=O)c3ccc(C)cc3C)cc12	-2.5%	28.2µM*	-44.7%
CC(=O)N1CCCC1c1nc2ccccc2n1Cc1cc(C)ccc1C (stereo not given)	14.5%	-29.5%	-24.7%
CC(C)(C)OC(=O)N1CCN(c2ccc(NCc3ccc(-c4ccc(C#N)cc4)nc3)cc2)CC1	-10.9%	·	·
Fc1ccc(Nc2nc3nonc3nc2Nc2cccc(C(F)(F)F)c2)cc1	7.3%	1.26µM*	-94.8%
COc1cccc(CNc2ccc(S(=O)(=O)Nc3ccc(C4CCNCC4)cc3)cc2)c1O	39.8µM*	·	·
CCS(=O)(=O)c1ncc(Cl)c(C(=O)N(Cc2ccccc2)Cc2ccco2)n1	-2.1%	35.5µM*	-93.5%
Cc1nnc(-c2ccc(-c3ccc(C(=O)Nc4ccc(O)c(N5CCN(C)CC5)c4)cc3)c(C)c2)o1	-2.2%[57.5 µM]	·	·
O=C(CSc1nnc(-c2ccccc2F)o1)Nc1ccccc1Cl	?	42.5%	2.24µM*
COc1ccc(OCC(=O)Nc2cc(-c3nc4ccccc4o3)ccc2Cl)cc1	1.0%	49.0%	10µM*
Cc1ccc(-n2ncc3c(NCCCn4ccnc4)ncnc32)cc1C	?	12.8%	18.8%
Cc1sc(NC(=O)Cc2ccc3c(c2)OCO3)nc1-c1ccc2c(c1)CCN2C(=O)c1ccccc1	-1.1%	·	·
CCc1ccc(S(=O)(=O)NCc2ccc3c(c2)CCN3C(=O)c2ccc(C)cc2)cc1	20.8%	?	-57.9%
O=c1c2ccccc2nc2sc(Nc3cccc(N4CCNCC4)c3)nn12	50.1µM*!	·	·
Cc1ccc(-c2ccc(=O)n(CC(=O)NCCc3ccccn3)n2)cc1	11.0%	·	·
CN1CCN(c2cccc(CNc3nn4c(=O)c5ccccc5nc4s3)c2)CC1	6.9%	·	·
Cc1ccc(OCCn2c(CCNC(=O)c3cccc(Cl)c3)nc3ccccc32)cc1	5.9%	·	·
N#Cc1c(-n2ncnc2-c2ccccc2C(F)(F)F)sc2c1CCCCC2	-1.9%	1.12µM*	-53.0%
O=C(c1ccc(-c2cnc3c(O)cccc3c2)cc1)N1CCNCC1	-11.9%	·	·
CC1(C)CCCC2(C)C1C(O)C=C(CO)C2(O)C(=O)O (stereo not given)	1.4%[57.5 µM]	·	·
Cc1ccc(NC(=O)/C(C#N)=C/c2ccc(C(C)C)cc2)cc1C	27.5%	-13.2%	-10.8%
CS(=O)(=O)c1ccc(-c2cn3ccccc3n2)cc1	7.08µM*	6.7%	?
Cc1ccc(S(=O)(=O)n2cc(C(=O)Nc3nc(-c4ccccc4)cs3)c3ccccc32)cc1	20.0%	·	·
COc1ccc(C(=O)Nc2ccc(-c3nc4ccccc4s3)cc2C)cc1Cl	-10.9%	56.8%	1µM*
CCOc1ccc(S(=O)(=O)NCCc2csc3nc(-c4ccc(F)cc4)nn23)cc1	2.0%	25.1µM*	-41.6%
Cc1ccc2nc3sc(C(=O)NC4CCCC4)cc3cc2c1	1.4%[57.5 µM]	·	·
O=C(/C=C/c1ccc2ccc(C(F)(F)F)cc2n1)c1ccncc1	-14.0%	·	·
Cc1cc(NC(=O)c2ccc(NC(=O)Cc3ccc(Cl)c(Cl)c3)cc2)no1	9.4%	·	·
